Test [1] is described as follows: S16 Schwann cell viability assay (CellTiter-Glo assay) (AID 624031).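 Note: native untransfected S16 rat Schwann cells; cellular ATP luminescence as a viability measure; series mostly up to about 58 µM; nearly all actives have a fitted effect of over 70% in size.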 An outline of the steps: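 Cells were seeded at 500-750 per well in phenol red-free DMEM with 10% FBS and left overnight. Compounds or DMSO were pinned in, incubation ran 24 h at 37 °C/5% CO2, then CellTiter-Glo reagent was added and luminescence measured.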
The nature of test [2]: S16 Schwann cell PMP22 intronic element firefly luciferase assay (AID 624032). Note: nearly all actives have a fitted effect of over 30% in size. Note: potency is the fitted concentration of half-maximal effect. An outline of the steps: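 Luciferase reporter of PMP22 intronic-element expression in stably transfected S16 rat Schwann cells, read by ONE-Glo luminescence after 24 h compound exposure at 37 C. Activity scaled between DMSO (0%) and positive-control PTC124; concentration-effect curves quality-classified.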

Test [3] concerns the target Luciferin 4-monooxygenase (Photinus pyralis) (UniProt P08659). Kind of test: Biochemical firefly luciferase enzyme assay for NPC (AID 624030).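 Note: purified P. pyralis luciferase at 10 nM with luciferin and ATP substrate; series mostly up to about 59 µM; nearly all actives have a fitted effect of over 70% in size.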 In short, it runs like this: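 Direct inhibition of firefly luciferase enzyme (10 nM final, 50 mM Tris Acetate) assessed by luminescence within 5 minutes. Percent activity scaled between DMSO and PTC124 positive control, with concentration-effect curves classified by fit quality and response.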

A short description of test [4]: S16 Schwann cell PMP22 intronic element beta-lactamase assay (AID 624044; calls by dose curve; note: nearly all actives have a fitted effect of over 15% in size; note: potency is the fitted concentration of half-maximal effect). In short, it runs like this:
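Rat S16 Schwann cells with beta-Lac driven by a PMP22 intronic element, compound-treated 24 h at 37 °C. LiveBLAzer FRET B/G read: 460 nm normalized to potassium clavulanate vs DMSO; 535 nm FRET as viability; concentration-effect curves classified.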

In test [5] the target is Glutaminase kidney isoform, mitochondrial (Homo sapiens) (UniProt O94925). As to the kind of experiment: qHTS for Inhibitors of Glutaminase (GLS): LOPAC Validation (AID 624146).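 Note: glutamate product detected by oxidase and peroxidase coupled Amplex red fluorescence gain; series mostly up to about 46 µM; nearly all actives have a fitted effect of over 60% in size.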 In short, it runs like this: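 Two-point fluorescence kinetic (t0, 30 min RT) for hKGA; glutamate detected via glutamate oxidase–HRP–Amplex Red. Substrate: 1 mM L-glutamine solution; buffer 45 mM KH2PO4, pH 8.2.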

Test [6] is described as follows: qHTS of Trypanosoma Brucei Inhibitors: LOPAC Validation (AID 624147). An outline of the steps:
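Quantitative HTS: titrated library compounds versus trypanosomal pyruvate kinase in TEA buffer (pH 7.2) containing KCl, MgCl2, BSA and Tween-20. Reactions were initiated with ADP, 130 uM final. Kinase-Glo Plus luminescence was read after 45 min at RT.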
A general note: In qHTS, concentration-response curves come from the screen itself.

Test [7] addresses Glucagon-like peptide 1 receptor (Homo sapiens) (UniProt P43220). As to the kind of experiment: qHTS of GLP-1 Receptor Agonists: LOPAC Validation (AID 624148).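 Note: luminescence from a luciferase reporter switched on by cAMP; higher luminescence signal means agonism.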 An outline of the steps: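 Agonism scored as increased luciferase luminescence driven by cAMP in HEK293 clones carrying GLP-1R. Cells settled 12 hours, received compound for 4-6 hr at 37 deg C, 5% CO2, and were read after 12 min detection reagent at RT.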

The nature of test [8]: qHTS of Nrf2 Activators: LOPAC Validation (AID 624149). An outline of the steps:
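AREc32 cells carrying an ARE-driven firefly luciferase were grown overnight in OPTI-MEM with 5% FBS, then exposed to compounds for 24 hr at 37 deg C. Luciferase signal was read after 30 min with Steady-Glo at RT.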

Inconclusive results are not listed. The source made the active and inactive calls. Unless noted, calls come from the whole dose curve; as a rule, active = well fitted curve in the direction sought with a large enough effect; inconclusive = small, poorly fitted or top-dose-only effect, or another doubt; inactive = no such curve, though single readings can be large; an effect the other way counts as inactive or inconclusive.

Sequence of Luciferin 4-monooxygenase (Photinus pyralis) (P08659 whole entry, looked up): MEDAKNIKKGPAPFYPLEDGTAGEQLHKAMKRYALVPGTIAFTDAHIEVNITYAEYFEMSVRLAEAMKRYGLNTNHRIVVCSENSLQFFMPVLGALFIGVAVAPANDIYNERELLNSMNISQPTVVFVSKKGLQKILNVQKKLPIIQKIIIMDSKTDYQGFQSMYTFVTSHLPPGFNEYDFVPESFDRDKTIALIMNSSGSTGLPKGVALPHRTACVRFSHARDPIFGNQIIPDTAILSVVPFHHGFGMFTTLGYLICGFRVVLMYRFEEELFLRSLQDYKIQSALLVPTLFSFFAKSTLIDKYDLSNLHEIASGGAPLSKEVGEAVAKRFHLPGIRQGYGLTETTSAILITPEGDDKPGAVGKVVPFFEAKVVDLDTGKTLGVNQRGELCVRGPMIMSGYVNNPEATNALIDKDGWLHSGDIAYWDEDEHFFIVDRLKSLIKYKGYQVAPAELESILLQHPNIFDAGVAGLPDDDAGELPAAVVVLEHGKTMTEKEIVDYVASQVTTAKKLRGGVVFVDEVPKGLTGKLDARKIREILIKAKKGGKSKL
Sequence of Glucagon-like peptide 1 receptor (Homo sapiens) (P43220 whole entry, looked up): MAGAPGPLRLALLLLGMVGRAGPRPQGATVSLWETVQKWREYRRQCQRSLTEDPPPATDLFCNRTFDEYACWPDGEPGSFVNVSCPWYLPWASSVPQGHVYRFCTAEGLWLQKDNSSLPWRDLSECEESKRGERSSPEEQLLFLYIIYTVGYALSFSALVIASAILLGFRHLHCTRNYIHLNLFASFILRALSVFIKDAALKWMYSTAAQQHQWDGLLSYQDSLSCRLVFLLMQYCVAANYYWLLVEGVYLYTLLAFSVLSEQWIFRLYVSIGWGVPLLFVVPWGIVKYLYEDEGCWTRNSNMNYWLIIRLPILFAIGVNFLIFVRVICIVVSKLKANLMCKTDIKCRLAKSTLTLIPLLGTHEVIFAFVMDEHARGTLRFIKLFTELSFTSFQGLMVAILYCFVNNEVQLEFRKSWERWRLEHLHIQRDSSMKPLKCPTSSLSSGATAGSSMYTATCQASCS
Sequence of Glutaminase kidney isoform, mitochondrial (Homo sapiens) (O94925 whole entry, looked up, canonical isoform): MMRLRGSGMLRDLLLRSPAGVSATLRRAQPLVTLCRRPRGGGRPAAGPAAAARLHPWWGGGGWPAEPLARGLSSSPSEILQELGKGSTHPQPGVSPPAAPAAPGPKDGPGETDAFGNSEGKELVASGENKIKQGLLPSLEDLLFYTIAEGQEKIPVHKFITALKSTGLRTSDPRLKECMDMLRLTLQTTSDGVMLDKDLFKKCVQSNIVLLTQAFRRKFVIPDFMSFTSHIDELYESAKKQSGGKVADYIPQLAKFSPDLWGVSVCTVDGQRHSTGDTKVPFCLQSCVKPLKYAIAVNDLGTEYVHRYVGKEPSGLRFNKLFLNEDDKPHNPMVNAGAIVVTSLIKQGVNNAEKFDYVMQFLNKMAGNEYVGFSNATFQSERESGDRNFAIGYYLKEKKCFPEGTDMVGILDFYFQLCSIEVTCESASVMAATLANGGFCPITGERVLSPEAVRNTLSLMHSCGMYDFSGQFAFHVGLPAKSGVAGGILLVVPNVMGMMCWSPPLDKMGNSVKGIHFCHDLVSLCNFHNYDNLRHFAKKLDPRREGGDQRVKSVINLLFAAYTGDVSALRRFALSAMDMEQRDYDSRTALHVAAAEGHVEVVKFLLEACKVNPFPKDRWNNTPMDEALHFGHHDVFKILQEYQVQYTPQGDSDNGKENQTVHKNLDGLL

On to `CC(=O)Nc1ccc(OCC(O)CNC(C)C)cc1` (stereo not drawn), for which the Potency entry in test [1] and in test [2] was “inactive” throughout.
Turning to `CNCCc1ccccn1`, the Potency result in test [1] and in test [2] was “inactive” each time.
In the case of `CCC1Nc2cc(Cl)c(S(N)(=O)=O)cc2S(=O)(=O)N1` (stereo not drawn), the Potency result in test [3] and in test [2] was “inactive” throughout.
With `COc1ccc(C(=O)c2ccccc2O)c(O)c1`, the Potency result in test [1], in test [2] and in test [4] was “inactive” each time.
Consider `CN=C(N)NCCC[C@H](N)C(=O)O`, for which the Potency entry in test [3] is “inactive”. The outcome in test [5], in test [6], in test [7] and in test [8] was inactive.
For `CC(C)(C)NC[C@H](O)COc1nsnc1N1CCOCC1`, the Potency entry in test [3], in test [1] and in test [2] was “inactive” each time. The outcome in test [5], in test [6], in test [7] and in test [8] was inactive.
In the case of `O=C(c1ccc(F)cc1)C1CCN(CCn2c(=S)[nH]c3ccccc3c2=O)CC1`, the Potency result in test [3], in test [1], in test [2] and in test [4] was “inactive” throughout.
As for `NS(=O)(=O)Cc1noc2ccccc12`, the Potency result in test [1], in test [2] and in test [4] was “inactive” throughout.
Consider `Cc1cc(CC(=O)O)c(C)n1-c1ccc(Cl)cc1`, for which the Potency entry in test [2] was “inactive”.
With `CCN(CC)CCNc1ccc(CO)c2sc3ccccc3c(=O)c12`, the Potency entry in test [1] was “inactive”. For the same compound, the results for the Potency in test [2] and in test [4] were 1.61 µM (active) and 11.2 µM (active), respectively.
For `FC(F)(F)C(F)(F)C(F)(F)C(F)(F)C(F)(F)C(F)(F)C(F)(F)C(F)(F)Br`, in that order: “inactive”, “inactive” and “inactive”.
The corresponding values for `CCCCCN=C(N)N/N=C/c1c[nH]c2ccc(OC)cc12` are “inactive”, “inactive” and “inactive”.
As to `CC(C)=CCOc1ccc(/C=C/C(=O)c2ccc(OCC=C(C)C)cc2OCC(=O)O)cc1`, the Potency result in test [1] and in test [4] was “inactive” in each case.
`Cc1ccccc1OCC(O)CO` (stereo not drawn): the Potency result in test [3], in test [1], in test [2] and in test [4] was “inactive” each time.
Consider `CN1CCN(C2=Nc3cc(F)ccc3Cc3ccccc32)CC1`, for which the Potency result in test [3], in test [1], in test [2] and in test [4] was “inactive” in each case.

Values taken from PubChem BioAssay (NCATS).
